Bioassay records deposited in PubChem BioAssay by National Center for Advancing Translational Sciences (NCATS).
This excerpt belongs to a sample that is enriched for hits.
LMNA splice mod = LMNA splicing modulation; HeLa LMNA splicing GFP/RFP minigene ratio, 48 h; Potency, µM (top dose mostly 46.1 µM), inactives show at the top dose ratio change, negative = inhibition, actives largely listed as inhibitors; 200,000 compounds, 0.01% hits; active = well fitted inhibition curve with a large enough effect in the signal ratio, with a control signal flat, not every such curve was filed as active; inconclusive = small, poorly fitted or top-dose-only effect, or effect the other way, or a change in a side signal; the % refers to the signal ratio; also: potency is read from the fitted curve at half-maximal effect
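S3 HeLa cells stably expressing lamin A-EGFP splicing minigene plus DsRed2, 600 cells/well, 48 h compound exposure at 37C. Laser-scanning cytometry; analysed as GFP (500-530 nm)/RFP (575-640 nm) total intensity ratio; 0.5% DMSO vehicle.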
PNC inhibitor = inhibitors of perinucleolar compartment assembly; PC3M PTB-GFP, PNC prevalence imaging, 16 h; stronger effect = lower value; activity change (PNC), negative = inhibition, % at 10 µM; 140,000 compounds, 3.1% hits; AID 2417;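 active = readout at or below -70, meaning at least 70% loss of cells showing the perinucleolar compartment, a nuclear body marking cancer cells; inconclusive = readout between -30 and a set limit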;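 also: plate controls were DMSO wells for no effect and camptothecin positive control wells for full effect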
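PC3M cells stably expressing PTB-GFP, 750–1000 cells/well, treated 16 h at 37 °C with compound (23 nl of library stock), in duplicate. After paraformaldehyde fixation and Hoechst stain, imaged at 20x; PNC prevalence scored by image analysis.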
IMPase inh = membrane-permeable compound that blocks inositol monophosphatase. P97697. CHO-M1 cells, IP1 accumulation, HTRF TR-FRET ratio. inhibition (IP1 accumulation), % at 46.1 µM. 120,000 tested, under 10 active. AID 901; active = well fitted curve in the direction sought with a large enough effect in the signal ratio, not every such curve was filed as active; inconclusive = small, poorly fitted or top-dose-only effect, or a change in a side signal; inactive = no such curve, though single readings can be large or run the other way; the % refers to the signal ratio;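 also: cells stimulated with carbachol in lithium chloride buffer; plate controls were DMSO basal wells for no effect and reference inhibitor wells for full effect; higher means more IMPase inhibition seen as more IP1 and lower FRET ratio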
Target sequence (P97697 whole entry, looked up): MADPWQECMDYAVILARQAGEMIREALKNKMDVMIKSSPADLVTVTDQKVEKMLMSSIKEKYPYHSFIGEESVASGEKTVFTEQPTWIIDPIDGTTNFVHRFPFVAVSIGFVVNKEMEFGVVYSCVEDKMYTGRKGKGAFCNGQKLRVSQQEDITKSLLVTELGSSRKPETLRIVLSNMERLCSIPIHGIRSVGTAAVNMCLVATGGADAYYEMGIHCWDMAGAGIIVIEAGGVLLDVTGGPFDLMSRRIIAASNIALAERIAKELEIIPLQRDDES
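CHO-M1 cells (CHO stably expressing M1 receptor), compound up to 46 uM final, stimulated with carbachol (50 uM as added) in buffer with 50mM LiCl, pH 7.4, 30 min at 37C. Cytosolic IP1 read by TR-FRET; AC50 from Hill fits.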
* marks the source's active call; other numbers are inactive results; ? = inconclusive; nt = not tested or not shown; [ ] = remark or other dose. Unless noted, % is scaled to controls: 0 for no effect and ±100 for the full control effect.

SMILES | LMNA splice mod | PNC inhibitor | IMPase inh
CCOC(=O)c1ccc(NC(=O)CC(C)n2nc(C)cc2C)cc1 (stereo not given) | 4.7%[46 µM] | nt | nt
Cc1cccc(C)c1NC(=S)NC(=O)CCc1ccccc1 | 9.5% | -6.2 | 5.0
Cc1cccc(NC(=O)CSc2nnc(NC(=O)c3ccco3)s2)c1 | 10.6%[46 µM] | nt | nt
COC(=O)c1[nH]c2ccc(F)cc2c1NC(=O)CCN1CC(C)OC(C)C1 (stereo not given) | ? | -89.2* | 10.4
Cc1cc(C)nc(SCSc2nc(C)cc(C)n2)n1 | ? | 7.4 | 4.6
CCOc1ccc(C(=O)CCN2CCCCCC2)cc1 | ? | 19.0 | 9.3
Cc1ccc(CNC(=O)CN2CCN(Cc3ccc(F)cc3)C2=O)cc1 | nt | nt | -2.3
CCOc1ccc(CC(=O)NCc2ccc3c(c2)CCN3C(C)=O)cc1OCC | -5.0%[46 µM] | nt | nt
Cc1ccc(NC(=O)COC(=O)C(CC(C)C)N2C(=O)C3CC=CCC3C2=O)c(C)c1 (stereo not given) | 3.8% | -87.0* | -2.4
CCc1cccc(C)c1NC(=O)CCS(=O)(=O)c1ccc2c(c1)oc(=O)n2C | -11.6%[46 µM] | nt | nt
COc1ccc(N2CC(NC(=O)c3ccc4c(c3)OCO4)CC2=O)cc1 (stereo not given) | 16.6%[46 µM] | nt | nt
CCCSc1nc2c([nH]c3ccccc32)c(=O)n1C | 8.0%[46 µM] | nt | nt
Cc1ccc2nc(CN3CCN(C(=O)Nc4cccc(C)c4C)CC3)oc2c1 | 1.2%[46 µM] | nt | nt
CS(=O)(=O)NCCSCc1ccco1 | 1.6% | -81.9* | 5.7
CCN(CC)S(=O)(=O)c1cccc(C(=O)N2CC(O)CC2C(=O)OC)c1 (stereo not given) | -0.5% | -23.1 | 7.3
CCc1ccc(C(=O)CSc2nc(-c3ccccc3)nc3c2CCCC3)cc1 | nt | nt | -11.1
CCN(CC)C(=O)CN(C#N)c1nc(C)cc(C)n1 | -16.9% | -2.8 | -10.0
CCOc1cc(/C=N/OC(C)=O)ccc1OCc1ccccc1 | 2.1%[46 µM] | nt | nt
N#CCC1c2ccccc2CCN1C(=O)Nc1cccc(Cl)c1 (stereo not given) | -8.8% | 24.5 | 10.2
CCCCOC(=O)NS(=O)(=O)c1sc(CC(C)C)cc1-c1ccc(Cn2c(CC)nc3c(C)cc(C)nc32)cc1 | ? | nt | 3.8
CCCn1c(O)c(N=Nc2ccc3ccccc3n2)c2ccccc21 | -13.9% | -115.0* | nt
Cn1c(C(=O)OCC(=O)NCc2cccs2)cc2sccc21 | 8.6% | -17.4 | ?
CCN(Cc1ccccc1)C(=O)Cn1c(=O)n(-c2ccc(Cl)c(Cl)c2)c(=O)c2c(C)c(C(=O)N(C)C)sc21 | 16.2%[46 µM] | nt | nt
O=C(Nc1ccccc1)Nc1nnc(SCc2ccc(Cl)cc2)s1 | 4.1% | -17.7 | nt
Cc1ccc(OC(C)C(=O)NCC2(N3CCOCC3)CCCCC2)cc1C (stereo not given) | -2.0%[46 µM] | nt | nt
SMILES | LMNA splice mod | PNC inhibitor | IMPase inh
CCC(C)[C@@H](C(=O)NCC1CCC(C(=O)O)CC1)n1nnc2ccccc2c1=O (stereo not given in full) | 4.9% | -5.1 | -5.7
C=CCN1C(c2ccccc2)=CS/C1=C(/C#N)c1nnc(N2CCOCC2)n1-c1ccccc1 | 5.6% | -2.8 | nt
CCOc1ccc(C(=O)NC2CCN(S(C)(=O)=O)CC2)cc1 | 0.7% | -86.9* | 6.3
C/C(=N\NC(=O)c1ccc(Cl)c(S(=O)(=O)Nc2ccccc2Cl)c1)c1ccncc1 | -4.3% | -83.3* | nt
CSc1cccc(NS(=O)(=O)c2cccc3nsnc23)c1 | ? | 11.5 | 15.8
CCOC(=O)C1CCN(C(=O)COc2ccc(N(C)S(=O)(=O)c3ccc(C)cc3)cc2)CC1 | 0.3%[46 µM] | nt | nt
CCOC(=O)c1c(-c2cccc3ccccc23)csc1NC(=O)C1C2CCC(O2)C1C(=O)O (stereo not given) | -2.3% | -4.0 | nt
COc1ccccc1N1CCN(c2ncnc3onc(C)c23)CC1 | 12.5%[46 µM] | nt | nt
C/C(=C\c1ccccc1)C(=O)N1CCN(c2cccc(C(F)(F)F)c2)CC1 | ? | -91.0* | nt
CCCCNC(=O)c1cc2c(=O)n3cccc(C)c3nc2n(CCN2CCOCC2)c1=N | 7.4% | 30.5 | 0.6
COc1ccccc1/C=C/C(=O)OCCN1CCOCC1 | -4.8% | -87.2* | -3.8
C=CCOc1c(Br)cc(/C=N/O)cc1OCC | ? | -108.6* | nt
CCSC1=C(C#N)C(c2ccc(C)s2)CC(=O)N1 (stereo not given) | 3.0% | -17.0 | -8.5
Cc1ccc(Nc2c([N+](=O)[O-])c(=O)n(C)c3ccccc23)cc1 | 4.2%[46 µM] | nt | nt
CCOC(=O)N1CCN(c2ccc(Cl)cc2)CC1 | 4.7% | 18.3 | nt
COc1cc(C(=O)OCc2cc(=O)n3nc(C4CCCCC4)sc3n2)cc(OC)c1OC | -22.5%[46 µM] | nt | nt
Cc1cc2c(cc1S(=O)(=O)Nc1cccc(C#N)c1)OCC(=O)N2 | 4.2%[46 µM] | nt | nt
CN1CCN(C(=S)NC(=O)c2cccc(S(=O)(=O)N(C)C)c2)CC1 | -9.7%[46 µM] | nt | nt
CCn1c(-c2ccccc2O)n[nH]c1=S | 6.8% | -115.0* | -7.1
Cc1ccc(-c2nn(-c3ccccc3)cc2CN(Cc2ccccc2)C(=O)c2ccco2)o1 | -0.1% | ? | 14.4
CCOC(=O)CSC1=C(C#N)C(c2ccc(C)s2)CC(=O)N1 (stereo not given) | ? | -87.8* | 4.9
Cc1noc(C)c1CSc1nnc(-c2ccccc2F)n1CCc1ccccc1 | -7.5% | ? | 6.4
CCN1CCN(Cc2ccc(OCc3ccccc3)cc2)CC1 | -11.5% | 34.7 | 14.6
CC1CCC(C(C)C)C(OCC(O)CN2CCOCC2)C1 (stereo not given) | 2.1% | -109.7* | 9.0
COC(=O)c1c(NC(=O)c2ccoc2C)sc2c1CCC2 | 6.2% | -109.2* | ?
SMILES | LMNA splice mod | PNC inhibitor | IMPase inh
CCOc1ccc(CCNS(=O)(=O)c2c(C)nc3scc(C)n3c2=O)cc1OCC | nt | nt | -6.6
COC1=C(c2ccccc2)C(=O)c2ccccc2C1=O | -1.3% | 20.4 | nt
CCCn1c(SCC(=O)N2c3ccccc3CC2C)nnc1-c1ccco1 (stereo not given) | -5.2% | -100.0* | 8.8
CC1(C)CC(=O)c2cc(NC(=O)c3ccccc3)c(=O)oc2C1 | -11.3% | 0.4 | -3.4
CCn1c(Cc2cccc3ccccc23)nnc1SCC(=O)Nc1nccs1 | -28.5% | -100.0* | -2.4
CCOC(=O)C(c1ccc(OC)c(OC)c1)C1c2ccccc2C=C(C)N1C(=O)OC (stereo not given) | -18.8%[9.22 µM] | nt | nt
CCNc1ccc2noc3c2c1C(=O)c1ccccc1-3 | ? | -100.0* | 2.4
COC(=O)N1CCN(c2ccc(OC)cc2)CC1 | 3.2% | 16.8 | -2.0
O=C(Cc1coc2ccc3ccccc3c12)Nc1nccs1 | -11.9% | -107.4* | -7.5
Cn1c(=O)[nH]c(=O)c2c1nc(CN1CCN(c3ccc(F)cc3)CC1)n2CCc1ccccc1 | -3.7% | -100.0* | -0.8
O=C(O)C1CC=CCC1C(=O)Nc1ccc(F)c(F)c1 (stereo not given) | 3.5% | -18.7 | 9.4
CCCn1ccc2c(OCC(=O)NCc3ccccc3Cl)cccc2c1=O | 5.6%[46 µM] | nt | nt
N#Cc1c(-c2ccc(Br)cc2)cc(-c2cccnc2)nc1N | -3.7% | -11.1 | nt
CC(C)n1c(SCC(=O)Nc2nc3c(s2)CCCC3)nc2c1c(=O)n(C)c(=O)n2C | ? | -100.0* | 5.3
O=C(CSc1nnc(-c2ccccc2Cl)n1Cc1ccco1)Nc1ccc2c(c1)OCCO2 | -12.0% | -96.2* | 3.9
Cc1ccc(/C=C(/C#N)C(=O)NC(=O)Oc2ccccc2)cc1 | -6.3% | -101.4* | 10.6
